What was measured:
[1] = molecular target: Platelet-derived growth factor receptor beta (Homo sapiens) (UniProt P09619); conditions: at 1 µM;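 note: each value is a mean percent inhibition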
[2] = molecular target: Tyrosine-protein kinase FRK (Homo sapiens) (UniProt P42685); conditions: at 0.1 µM
[3] = molecular target: Tyrosine-protein kinase FRK (Homo sapiens) (UniProt P42685); conditions: at 1 µM
[4] = molecular target: Protein-tyrosine kinase 2-beta (Homo sapiens) (UniProt Q14289); conditions: at 0.1 µM
Sequence of Protein-tyrosine kinase 2-beta (Homo sapiens) (Q14289 whole entry, looked up): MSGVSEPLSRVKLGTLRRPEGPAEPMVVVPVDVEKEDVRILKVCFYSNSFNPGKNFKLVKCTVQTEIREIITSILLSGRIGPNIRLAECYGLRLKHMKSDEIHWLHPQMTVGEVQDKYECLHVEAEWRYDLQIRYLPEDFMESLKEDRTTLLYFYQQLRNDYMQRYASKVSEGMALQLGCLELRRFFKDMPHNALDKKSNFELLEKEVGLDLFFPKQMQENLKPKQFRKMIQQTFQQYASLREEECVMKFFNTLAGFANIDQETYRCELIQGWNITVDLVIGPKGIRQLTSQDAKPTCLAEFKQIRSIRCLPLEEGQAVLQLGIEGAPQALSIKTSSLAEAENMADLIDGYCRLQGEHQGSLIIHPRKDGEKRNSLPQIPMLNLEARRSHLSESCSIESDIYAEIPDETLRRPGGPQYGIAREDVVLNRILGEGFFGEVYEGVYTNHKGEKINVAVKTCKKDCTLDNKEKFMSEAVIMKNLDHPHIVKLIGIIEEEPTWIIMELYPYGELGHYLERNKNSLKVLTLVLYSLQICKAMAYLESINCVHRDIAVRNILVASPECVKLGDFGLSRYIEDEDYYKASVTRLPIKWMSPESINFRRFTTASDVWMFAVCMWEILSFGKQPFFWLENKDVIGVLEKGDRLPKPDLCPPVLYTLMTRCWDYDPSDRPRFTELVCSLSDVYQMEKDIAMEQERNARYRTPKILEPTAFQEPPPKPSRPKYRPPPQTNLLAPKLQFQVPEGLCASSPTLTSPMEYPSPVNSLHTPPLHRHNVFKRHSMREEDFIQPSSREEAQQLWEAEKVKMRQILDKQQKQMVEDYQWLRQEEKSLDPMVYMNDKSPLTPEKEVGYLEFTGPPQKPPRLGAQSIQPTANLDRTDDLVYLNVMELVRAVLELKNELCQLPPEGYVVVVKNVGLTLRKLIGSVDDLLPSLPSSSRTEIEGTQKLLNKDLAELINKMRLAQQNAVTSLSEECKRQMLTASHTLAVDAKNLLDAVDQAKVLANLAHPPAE

[5] = molecular target: Protein-tyrosine kinase 2-beta (Homo sapiens) (UniProt Q14289); conditions: at 1 µM
[6] = molecular target: Proto-oncogene tyrosine-protein kinase receptor Ret (Homo sapiens) (UniProt P07949); conditions: at 0.1 µM
Sequence of Proto-oncogene tyrosine-protein kinase receptor Ret (Homo sapiens) (P07949 whole entry): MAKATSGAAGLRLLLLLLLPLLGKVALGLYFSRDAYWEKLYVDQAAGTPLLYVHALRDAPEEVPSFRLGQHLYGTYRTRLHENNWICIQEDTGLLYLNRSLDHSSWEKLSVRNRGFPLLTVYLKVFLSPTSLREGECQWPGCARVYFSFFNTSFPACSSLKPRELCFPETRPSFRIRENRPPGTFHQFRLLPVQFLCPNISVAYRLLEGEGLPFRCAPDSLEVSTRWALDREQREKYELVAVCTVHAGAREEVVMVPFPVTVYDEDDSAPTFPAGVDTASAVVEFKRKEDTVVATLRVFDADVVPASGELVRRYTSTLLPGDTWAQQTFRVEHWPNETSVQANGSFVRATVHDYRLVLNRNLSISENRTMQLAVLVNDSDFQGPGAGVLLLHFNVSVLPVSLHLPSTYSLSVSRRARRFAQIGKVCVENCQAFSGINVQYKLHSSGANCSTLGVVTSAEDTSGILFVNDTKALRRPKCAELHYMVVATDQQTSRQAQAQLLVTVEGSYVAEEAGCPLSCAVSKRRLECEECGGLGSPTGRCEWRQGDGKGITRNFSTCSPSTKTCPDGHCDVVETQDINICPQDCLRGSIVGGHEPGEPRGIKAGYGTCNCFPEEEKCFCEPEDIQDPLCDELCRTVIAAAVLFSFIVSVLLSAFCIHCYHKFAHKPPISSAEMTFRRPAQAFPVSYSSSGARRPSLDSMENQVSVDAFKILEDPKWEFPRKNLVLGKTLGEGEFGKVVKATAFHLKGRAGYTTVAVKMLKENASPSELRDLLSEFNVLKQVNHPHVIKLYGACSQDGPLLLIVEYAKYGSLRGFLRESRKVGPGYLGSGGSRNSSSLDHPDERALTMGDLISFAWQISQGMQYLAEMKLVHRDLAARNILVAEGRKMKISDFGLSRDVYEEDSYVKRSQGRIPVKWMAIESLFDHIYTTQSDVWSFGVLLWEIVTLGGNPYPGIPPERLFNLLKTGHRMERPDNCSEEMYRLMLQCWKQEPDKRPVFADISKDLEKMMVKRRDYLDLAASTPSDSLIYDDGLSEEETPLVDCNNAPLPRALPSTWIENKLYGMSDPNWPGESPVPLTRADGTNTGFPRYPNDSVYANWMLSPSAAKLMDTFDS

[7] = molecular target: Proto-oncogene tyrosine-protein kinase receptor Ret (Homo sapiens) (UniProt P07949); conditions: at 1 µM
[8] = tested on: Proto-oncogene tyrosine-protein kinase receptor Ret (Homo sapiens), P07949 [V804L]; conditions: at 0.1 µM
Sequence of Proto-oncogene tyrosine-protein kinase receptor Ret (Homo sapiens), P07949 [V804L] (P07949 whole entry V804L): as the sequence (P07949 whole entry) above, with V804L counted along it

[9] = tested on: Proto-oncogene tyrosine-protein kinase receptor Ret (Homo sapiens), P07949 [V804L]; conditions: at 1 µM
[10] = tested on: Proto-oncogene tyrosine-protein kinase receptor Ret (Homo sapiens), P07949 [Y791F]; conditions: at 0.1 µM
[11] = tested on: Proto-oncogene tyrosine-protein kinase receptor Ret (Homo sapiens), P07949 [Y791F]; conditions: at 1 µM
[12] = molecular target: Macrophage-stimulating protein receptor (Homo sapiens) (UniProt Q04912); conditions: at 0.1 µM
Sequence of Macrophage-stimulating protein receptor (Homo sapiens) (Q04912 25-304 limits assumed): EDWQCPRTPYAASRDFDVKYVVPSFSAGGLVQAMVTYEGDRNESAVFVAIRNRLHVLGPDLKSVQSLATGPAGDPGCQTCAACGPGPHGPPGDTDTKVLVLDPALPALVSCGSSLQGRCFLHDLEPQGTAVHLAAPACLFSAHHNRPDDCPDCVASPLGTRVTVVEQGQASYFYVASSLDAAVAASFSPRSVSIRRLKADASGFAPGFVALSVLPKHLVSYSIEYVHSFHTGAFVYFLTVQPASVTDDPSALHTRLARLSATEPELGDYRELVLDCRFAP
Sequence of Macrophage-stimulating protein receptor (Homo sapiens) (Q04912 310-1400 limits assumed): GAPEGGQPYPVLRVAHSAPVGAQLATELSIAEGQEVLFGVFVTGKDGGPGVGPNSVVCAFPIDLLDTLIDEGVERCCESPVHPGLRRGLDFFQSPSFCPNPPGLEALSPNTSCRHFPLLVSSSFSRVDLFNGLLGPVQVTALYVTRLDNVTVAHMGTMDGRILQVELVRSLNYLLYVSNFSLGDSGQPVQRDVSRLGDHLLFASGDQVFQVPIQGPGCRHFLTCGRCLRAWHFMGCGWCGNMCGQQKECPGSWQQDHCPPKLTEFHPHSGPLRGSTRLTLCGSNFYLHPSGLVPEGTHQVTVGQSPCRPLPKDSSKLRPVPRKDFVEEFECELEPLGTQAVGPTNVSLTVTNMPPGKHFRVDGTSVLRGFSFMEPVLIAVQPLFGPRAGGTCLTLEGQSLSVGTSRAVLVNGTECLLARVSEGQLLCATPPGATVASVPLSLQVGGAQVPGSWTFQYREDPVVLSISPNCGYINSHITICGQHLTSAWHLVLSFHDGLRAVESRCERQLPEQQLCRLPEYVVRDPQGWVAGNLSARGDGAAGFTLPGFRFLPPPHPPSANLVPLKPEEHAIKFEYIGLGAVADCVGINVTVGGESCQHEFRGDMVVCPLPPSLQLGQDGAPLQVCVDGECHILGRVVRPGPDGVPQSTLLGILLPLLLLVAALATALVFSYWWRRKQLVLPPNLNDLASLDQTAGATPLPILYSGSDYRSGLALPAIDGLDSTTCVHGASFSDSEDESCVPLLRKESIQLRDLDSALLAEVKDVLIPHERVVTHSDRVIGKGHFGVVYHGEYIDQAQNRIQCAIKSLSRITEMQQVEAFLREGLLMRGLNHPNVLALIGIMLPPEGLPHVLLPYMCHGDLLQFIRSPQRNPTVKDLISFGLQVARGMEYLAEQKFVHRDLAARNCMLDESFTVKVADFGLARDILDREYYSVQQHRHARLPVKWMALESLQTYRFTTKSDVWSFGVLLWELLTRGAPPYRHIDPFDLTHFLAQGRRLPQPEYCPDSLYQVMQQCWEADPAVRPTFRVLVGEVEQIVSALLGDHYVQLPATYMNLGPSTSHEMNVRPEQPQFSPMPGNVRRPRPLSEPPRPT

[13] = molecular target: Macrophage-stimulating protein receptor (Homo sapiens) (UniProt Q04912); conditions: at 1 µM
[14] = molecular target: Proto-oncogene tyrosine-protein kinase ROS (Homo sapiens) (UniProt P08922); conditions: at 0.1 µM
[15] = molecular target: Proto-oncogene tyrosine-protein kinase ROS (Homo sapiens) (UniProt P08922); conditions: at 1 µM
[16] = molecular target: Proto-oncogene tyrosine-protein kinase Src (Homo sapiens) (UniProt P12931); conditions: at 0.1 µM
Sequence of Proto-oncogene tyrosine-protein kinase Src (Homo sapiens) (P12931 2-536 limits assumed): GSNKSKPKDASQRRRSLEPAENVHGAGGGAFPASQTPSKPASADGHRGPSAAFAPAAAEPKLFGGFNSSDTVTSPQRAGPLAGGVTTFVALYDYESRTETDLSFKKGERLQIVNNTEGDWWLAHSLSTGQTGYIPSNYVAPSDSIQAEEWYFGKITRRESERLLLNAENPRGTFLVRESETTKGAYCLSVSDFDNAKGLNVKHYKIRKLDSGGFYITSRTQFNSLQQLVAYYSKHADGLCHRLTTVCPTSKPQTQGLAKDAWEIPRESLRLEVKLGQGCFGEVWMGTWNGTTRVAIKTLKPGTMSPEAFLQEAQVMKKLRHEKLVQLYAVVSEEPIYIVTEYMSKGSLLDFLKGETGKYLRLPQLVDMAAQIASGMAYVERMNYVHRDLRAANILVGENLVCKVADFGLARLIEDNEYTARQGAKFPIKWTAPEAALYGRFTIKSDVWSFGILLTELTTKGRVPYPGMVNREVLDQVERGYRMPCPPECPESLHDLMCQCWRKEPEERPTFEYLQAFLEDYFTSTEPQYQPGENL

[17] = molecular target: Proto-oncogene tyrosine-protein kinase Src (Homo sapiens) (UniProt P12931); conditions: at 1 µM
[18] = molecular target: Tyrosine-protein kinase Srms (Homo sapiens) (UniProt Q9H3Y6); conditions: at 0.1 µM
Sequence of Tyrosine-protein kinase Srms (Homo sapiens) (Q9H3Y6 whole entry): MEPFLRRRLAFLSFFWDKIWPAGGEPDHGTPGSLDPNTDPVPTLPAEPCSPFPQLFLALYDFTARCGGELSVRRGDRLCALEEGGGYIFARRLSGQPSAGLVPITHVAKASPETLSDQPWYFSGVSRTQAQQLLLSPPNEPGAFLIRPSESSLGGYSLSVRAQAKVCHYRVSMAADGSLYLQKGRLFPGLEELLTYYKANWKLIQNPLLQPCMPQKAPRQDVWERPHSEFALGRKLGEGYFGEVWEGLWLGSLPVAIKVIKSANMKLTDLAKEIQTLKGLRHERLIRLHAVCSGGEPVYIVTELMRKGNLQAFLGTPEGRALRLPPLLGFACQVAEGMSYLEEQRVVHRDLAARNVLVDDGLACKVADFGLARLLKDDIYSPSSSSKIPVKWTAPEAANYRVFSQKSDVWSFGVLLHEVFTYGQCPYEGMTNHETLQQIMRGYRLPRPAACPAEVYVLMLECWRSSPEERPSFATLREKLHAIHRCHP

[19] = molecular target: Tyrosine-protein kinase Srms (Homo sapiens) (UniProt Q9H3Y6); conditions: at 1 µM
[20] = molecular target: Tyrosine-protein kinase SYK (Homo sapiens) (UniProt P43405); conditions: at 0.1 µM;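 note: reported percentages are mean inhibition values for SYK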

Sequence of Tyrosine-protein kinase FRK (Homo sapiens) (P42685 whole entry): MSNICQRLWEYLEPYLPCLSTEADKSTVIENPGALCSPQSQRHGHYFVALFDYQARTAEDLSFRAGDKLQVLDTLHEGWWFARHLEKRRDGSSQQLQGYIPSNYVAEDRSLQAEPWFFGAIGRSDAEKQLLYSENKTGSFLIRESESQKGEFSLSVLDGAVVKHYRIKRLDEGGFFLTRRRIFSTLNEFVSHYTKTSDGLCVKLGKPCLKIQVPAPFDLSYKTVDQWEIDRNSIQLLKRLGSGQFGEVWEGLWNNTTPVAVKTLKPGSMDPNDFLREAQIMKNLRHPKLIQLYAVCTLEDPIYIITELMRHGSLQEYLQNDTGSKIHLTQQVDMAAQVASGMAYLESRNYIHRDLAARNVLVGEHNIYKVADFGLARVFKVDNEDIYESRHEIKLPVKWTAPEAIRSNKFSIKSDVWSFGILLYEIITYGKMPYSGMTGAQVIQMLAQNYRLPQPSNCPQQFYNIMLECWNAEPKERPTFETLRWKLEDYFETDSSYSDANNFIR

Compound | inhibition [1] | inhibition [2] | inhibition [3] | inhibition [4] | inhibition [5] | inhibition [6] | inhibition [7] | inhibition [8] | inhibition [9] | inhibition [10] | inhibition [11] | inhibition [12] | inhibition [13] | inhibition [14] | inhibition [15] | inhibition [16] | inhibition [17] | inhibition [18] | inhibition [19] | inhibition [20]
FC(F)(F)CNc1nccc(-c2cnn3ncccc23)n1 | 3.09% | 1.82% | 1.72% | -0.29% | 2.94% | 3.97% | 2.84% | 1.22% | 3.68% | 1.04% | 2.92% | 1.76% | -1.8% | -0.19% | 2.27% | 3.96% | 3.98% | -5.51% | -3.04% | -0.18%
CS(=O)(=O)CCNCc1ccc(-c2ccc3ncnc(Nc4ccc(OCc5ccccc5)cc4)c3c2)o1 | 4.72% | 0.38% | 0.96% | 7.76% | 6.51% | 2.99% | 9.8% | 3.01% | 11.9% | 3.34% | 9.58% | 2.59% | 3.8% | 1.11% | 8.89% | 9.13% | 12.5% | -0.68% | 2.59% | 1.7%
O=C1Nc2ccccc2/C1=C1\CCc2cc(O)ccc21 | 47.9% | 2.6% | 3.64% | 18.3% | 44% | 23% | 66.3% | 36.1% | 73.6% | 25.8% | 64.6% | 5.94% | 2.23% | 10.8% | 18.6% | -0.52% | 15.2% | -1.04% | -4.06% | -8.61%
COc1cc(N2CCN(C(C)C)CC2)ccc1Nc1nc(Nc2cccc(F)c2C(=O)O)c2cc[nH]c2n1 | 6.82% | 4.04% | 4.07% | 90.6% | 96.4% | 4.88% | 5.6% | 3.85% | 12.1% | 4.5% | 11.6% | 0.36% | 2.96% | 13.8% | 54.7% | -3.89% | 8.5% | -1.76% | 5.01% | -4.66%
COc1ccc(Nc2ncc(-c3ccccc3)o2)cc1OC | 68% | -0.09% | 4.33% | -5.6% | 1.04% | 6.8% | 23.1% | 4.53% | 17.1% | 6.85% | 27.2% | -0.4% | 5.46% | 7.2% | 24.5% | 12.2% | 54% | 0.67% | 2.69% | 4.52%
CN(C)CCNC(=O)Nc1ccc(N(C)c2ccnc(Nc3ccc(CS(C)(=O)=O)cc3)n2)cc1 | 66.8% | 0.22% | 0.97% | 18.4% | 58.6% | 7.81% | 14.9% | 4.98% | 13.9% | 9.9% | 23.3% | 3.87% | 7.76% | 15.3% | 78% | 4.55% | 14.4% | -2.02% | -0.56% | -4.06%
Cn1c(-c2nonc2N)nc2cnccc21 | 6.81% | 0.98% | 1.06% | 8.49% | 4.49% | 2.99% | 4.58% | 2.88% | 1.31% | 3.98% | 7.82% | 5.57% | -0.92% | 2.77% | 3.73% | -0.58% | 6.9% | 0.1% | 4.56% | -1.4%
CCOc1ccc2c(-c3ccnc(Nc4cc(OC)cc(C(F)(F)F)c4)n3)cnn2n1 | 29.3% | -0.17% | -0.61% | 4.61% | 21.2% | 2.73% | 13.2% | 1.94% | 5.01% | 2.94% | 5.26% | 8% | 7.47% | 4.18% | 20.7% | -3.54% | 16.3% | 2.39% | 4.4% | -3.45%
CNC(=O)c1sc(-n2cnc3cc(OC)c(OC)cc32)cc1OCc1ccccc1C(F)(F)F | 44.2% | 1.48% | 3.75% | -3.85% | 0.13% | 1.78% | 9.67% | 6.14% | 11.4% | 8.02% | 14.2% | 1.42% | 3.32% | 3.19% | 5.06% | 6.71% | 8.35% | -1.1% | 0.5% | -0.5%

— ChEMBL document CHEMBL1961873, “Compounds: GSK PKIS; Assays: Nanosyn kinase panel” (2012)
